The values below come from article PMC13494018.

Values without a mark were called inactive. The rule behind the calls is not given here.

The target in the test is VTCN1, Q7Z7D3.
Sequence of VTCN1, Q7Z7D3 (Q7Z7D3 whole entry): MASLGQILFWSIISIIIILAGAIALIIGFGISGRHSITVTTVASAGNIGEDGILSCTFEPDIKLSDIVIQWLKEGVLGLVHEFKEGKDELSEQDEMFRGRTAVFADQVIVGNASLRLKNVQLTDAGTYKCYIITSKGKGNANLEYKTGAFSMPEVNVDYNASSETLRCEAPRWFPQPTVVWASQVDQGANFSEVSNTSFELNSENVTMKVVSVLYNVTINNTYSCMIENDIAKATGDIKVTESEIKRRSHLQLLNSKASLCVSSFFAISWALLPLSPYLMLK

B1: design_609_7ee6ce64-4629-41e8-bcb4-ba0da017284d_1733_dldesign_0_cycle1_af2pred (protein)
chain: SEKDKAIMEATFHANGALNLADVGGDKKEIEKEAKLAKEHAEKAAKLSSKEEGAKILEYVEKKVKEVEEKLKKL
Take B1: the “binding in a display sort” value is “not found”.

B2: design_609_7ee6ce64-4629-41e8-bcb4-ba0da017284d_2027_dldesign_0_cycle1_af2pred (protein)
chain: MTPEELLAKIKELAKKAKEAKDEKEAKKYLEEAKAAAAELKANGTPETAKQASAAVAEAYENYAEAVFKIK
As to B2, the “binding in a display sort” value was “not found”.

B3: design_609_7ee6ce64-4629-41e8-bcb4-ba0da017284d_1185_dldesign_0_cycle1_af2pred (protein)
chain: KSEESKKEAEAAAKAAGEAMAKATGDKATADALAKAMLDALKAGDEAAAVAKRNEAAAIALAADPALAMDVLAEGKAAIVYAKK
B3: the “binding in a display sort” value is “not found”.

B4: design_609_7ee6ce64-4629-41e8-bcb4-ba0da017284d_1448_dldesign_0_cycle1_af2pred (protein)
chain: AEEEARKERLEAAKKELNELRLKAADSGDAEKALEYAKQAEAVAEKAGIPEDGEKAARVIRSIAEALKKN
With B4, the “binding in a display sort” value was “not found”.

B5: design_609_7ee6ce64-4629-41e8-bcb4-ba0da017284d_1172_dldesign_0_cycle1_af2pred (protein)
chain: MEEVEAFKKEAQKKLDEAVEYALSISDIEKSKKVADLMSEMGKHYSEAYKAMESGEKLEEAKKNIEKAEEYYKKAKEIAEEDEKKKKE
Turning to B5, the “binding in a display sort” value was “not found”.

B6: design_609_7ee6ce64-4629-41e8-bcb4-ba0da017284d_1721_dldesign_0_cycle1_af2pred (protein)
chain: SKLEEDKKKAEELKKEAEKLAEEAAKTTPEEAKKLRKELREKAKKVAEEVSPEIAKKVAEIAHEAQQKIAEAMQEIKK
B6: the “binding in a display sort” value was “not found”.

B7: design_609_7ee6ce64-4629-41e8-bcb4-ba0da017284d_960_dldesign_0_cycle1_af2pred (protein)
chain: DEEAYKKAKERGKKLEEKAKASNAYSAAAYYEAAYESYLQAAKQVRPELAKELKKAAEEAKAKAEEKYAEVAA
Turning to B7, the “binding in a display sort” value is “not found”.

B8: design_609_7ee6ce64-4629-41e8-bcb4-ba0da017284d_1351_dldesign_0_cycle1_af2pred (protein)
chain: AAAAAAEAARAAAAAAAVAAAAEAKTAEVAKADPSAAPYYADAAGIVVDSAAAALAAAPGAEAAAIAARGVRTINRLAESTIEAIKRR
Turning to B8, the “binding in a display sort” value is “not found”.

B9: design_609_7ee6ce64-4629-41e8-bcb4-ba0da017284d_1401_dldesign_0_cycle1_af2pred (protein)
chain: ALAALLEGLAKAAVIVARGIRRAARYAGDPRKAGFAFIVAGEQAFLVGRADPNPVAAAVLWLTGVLLIAIGLAIEAS
As to B9, the “binding in a display sort” value was “not found”.

B10: design_609_7ee6ce64-4629-41e8-bcb4-ba0da017284d_2006_dldesign_0_cycle1_af2pred (protein)
chain: EKLLGEGYADIIVDNTKSVIAADPSKAEEYVETNKAKGLARAEKIKDTEAGKVLKEKVEKEAEKLLAEAKKAKAAAEAAA
In the case of B10, the “binding in a display sort” value is “not found”.

B11: design_609_7ee6ce64-4629-41e8-bcb4-ba0da017284d_1630_dldesign_0_cycle1_af2pred (protein)
chain: AAGAAAVAAASKARGEALFELAAKAKFGTEEEAKEAEAKRKALTAAAKAVKAAAGTADAAAVATAARAQAEAIL
As to B11, the “binding in a display sort” value was “not found”.

B12: design_609_7ee6ce64-4629-41e8-bcb4-ba0da017284d_1938_dldesign_0_cycle1_af2pred (protein)
chain: EEELKKLIEEHMEKLAKEAEKADPEVGKEVKEALKKAKKLNVGEAISLFLSTGARAAKEIGKKDPEKGKKVKEIVDKALDEIFSK
Regarding B12, the “binding in a display sort” value is “not found”.

B13: design_609_7ee6ce64-4629-41e8-bcb4-ba0da017284d_1016_dldesign_0_cycle1_af2pred (protein)
chain: AAADAKAKFDVAFLAAELRASARAAAKANPAAAPAVVDAAAERLRAAGAAGTPEAAAYADAAIARERAWAAAAAAA
Turning to B13, the “binding in a display sort” value was “not found”.

B14: design_609_7ee6ce64-4629-41e8-bcb4-ba0da017284d_1161_dldesign_0_cycle1_af2pred (protein)
chain: GSEEARKLQEEFGEALRRFTAAGRRLVETGREVGERTGDPEIEERARRVAEEGNRRRLEALDAGDVEAILAVADELERATEELL
Turning to B14, the “binding in a display sort” value was “not found”.

B15: design_609_7ee6ce64-4629-41e8-bcb4-ba0da017284d_1354_dldesign_0_cycle1_af2pred (protein)
chain: AVAAAKAAAAKDAEEVNKLKFEAVDGDAETVEAVMKEVKARREEWLAKAKADPAAKAVYEAAAEGMDKTEKALQSVLDALKKN
B15: the “binding in a display sort” value was “not found”.

B16: design_609_7ee6ce64-4629-41e8-bcb4-ba0da017284d_962_dldesign_0_cycle1_af2pred (protein)
chain: AEAEVKAAIEELKAESEKIVEEAKKEMEKHKEDPKKVEEIRKEALKKIRELAKEVAEKTGDWKGASAVVHEAYEKLNEAYKEAIEKAK
With B16, the “binding in a display sort” value is “not found”.

B17: design_609_7ee6ce64-4629-41e8-bcb4-ba0da017284d_1996_dldesign_0_cycle1_af2pred (protein)
chain: AAAATAHEAIQTSTEAAEKLKKGKTEEDKELGKEIEEKRKELSRRAAEAQKEGPEAAKKAVAELAKFAEEAKKIAEEREKKRK
In the case of B17, the “binding in a display sort” value is “not found”.

B18: design_609_7ee6ce64-4629-41e8-bcb4-ba0da017284d_1726_dldesign_0_cycle1_af2pred (protein)
chain: AAAEEIAKAKAVYDKRKAKAQEYEKKGDYKGAANEYDIAAAQLGMAAAGLSPEAAAVAKALAEEAKKLAEEAEKKLAE
As for B18, the “binding in a display sort” value was “not found”.

B19: design_609_7ee6ce64-4629-41e8-bcb4-ba0da017284d_1405_dldesign_0_cycle1_af2pred (protein)
chain: DLKKKIEAEAGKSYAEGVAESAAKIIAEIDPEIAPEYAEKVKKELTALAEKLADKSLETVYKEAKAIAKKVIEEAKKKK
For B19, the “binding in a display sort” value was “not found”.

B20: design_609_7ee6ce64-4629-41e8-bcb4-ba0da017284d_2040_dldesign_0_cycle1_af2pred (protein)
chain: EEEEKEKKAKELEKEAVKHREEAFDKIAEGKLEEAKELAEKIRELAKKLEELGEEAKPLADRARKGARAVERLIEAAE
In the case of B20, the “binding in a display sort” value was “not found”.

B21: design_609_7ee6ce64-4629-41e8-bcb4-ba0da017284d_1728_dldesign_0_cycle1_af2pred (protein)
chain: EAEKQALADAAKAAEKAAKAAKESPEKGAKAAKELAKAYPEVAKAANAAARYIEELGEEGVDAAEEILKHAIKTLKAKAAAL
For the molecule B21, the “binding in a display sort” value was “not found”.

B22: design_609_7ee6ce64-4629-41e8-bcb4-ba0da017284d_1936_dldesign_0_cycle1_af2pred (protein)
chain: SASEKTKEYLKKNDELGKKAAELSLKDEEKGLALAEKDVYIAIKASAILYKKGDEKALEHAKKFKEVAFKMLDE
As to B22, the “binding in a display sort” value is “not found”.

B23: design_609_7ee6ce64-4629-41e8-bcb4-ba0da017284d_1790_dldesign_0_cycle1_af2pred (protein)
chain: NEADKEVEELTKKIKELTKKAKEALEKGNIEEAKKYAEEAMKAIKKAREIAPKASKELQKEASKAAAEAYEVYAEVEFKSK
Take B23: the “binding in a display sort” value is “not found”.

B24: design_609_7ee6ce64-4629-41e8-bcb4-ba0da017284d_1000_dldesign_0_cycle1_af2pred (protein)
chain: GKAIEAQKLVADAFAKYRKGKANPETYEEDKAEARELLREALELDFESAKETAKFLAELAKWQNPEAGKEFAALVEEVIAEVA
Consider B24, for which the “binding in a display sort” value was “not found”.

B25: design_609_7ee6ce64-4629-41e8-bcb4-ba0da017284d_1964_dldesign_0_cycle1_af2pred (protein)
chain: SKESRLRRAKALAEEAIKLLEEGEYAWAAALLRAAAREAERAGNEEAAKLLREAAELAAKSALEGPKYKEEALRLAKEALEILEKE
In the case of B25, the “binding in a display sort” value was “not found”.

B26: design_609_7ee6ce64-4629-41e8-bcb4-ba0da017284d_1108_dldesign_0_cycle1_af2pred (protein)
chain: MQEAIDYVKKKGSELIDKLVDDLAAGEEKDDPKIAKEVLEKLEELEKEAKKLSEEAAEEAKKAIETAKRIASNA
Regarding B26, the “binding in a display sort” value is “not found”.

B27: design_609_7ee6ce64-4629-41e8-bcb4-ba0da017284d_1780_dldesign_0_cycle1_af2pred (protein)
chain: MEQAELRREMVRLVREAGRILEEKAPEYPEAKEAIELLRKAVFLAGDKEKAPEALELLKKAAEIAKEIDPEAAELIKEALELAKKWKE
Turning to B27, the “binding in a display sort” value is “not found”.

B28: design_609_7ee6ce64-4629-41e8-bcb4-ba0da017284d_900_dldesign_0_cycle1_af2pred (protein)
chain: GKEMVDKYSKERKKIAEAAKLAKEGKENPETFEKKAEEALKIAEEAAKEGDEGIKFQAENLKAYIEKLRKEK
For the molecule B28, the “binding in a display sort” value is “not found”.

B29: design_609_7ee6ce64-4629-41e8-bcb4-ba0da017284d_1124_dldesign_0_cycle1_af2pred (protein)
chain: MAEAFEFTAEGLRLLAEEKSPEEAEKYNELAEKFEELAERARTGTPEDAKAAREEGNKLVKENSELVFEAKEYKTEKDYEELK
Regarding B29, the “binding in a display sort” value is “not found”.

B30: design_609_7ee6ce64-4629-41e8-bcb4-ba0da017284d_914_dldesign_0_cycle1_af2pred (protein)
chain: AEAEELVEKAEERYKKLKERAEKAIKEGNKNELLAVSEAAKHAAEQAEKLAPKTGEKGKEVAKKFKELSKKAEETAKK
As to B30, the “binding in a display sort” value was “not found”.

B31: design_609_7ee6ce64-4629-41e8-bcb4-ba0da017284d_1121_dldesign_0_cycle1_af2pred (protein)
chain: SKEEAIKNIRELRRELREVAEEAMKEVSEEDAKKVRELASKASGKLAEERGLAVSKPELAEEALKNAKEIAEKAIEEVKKIAEKAKK
Take B31: the “binding in a display sort” value is “not found”.

B32: design_609_7ee6ce64-4629-41e8-bcb4-ba0da017284d_985_dldesign_0_cycle1_af2pred (protein)
chain: SEEVLELGEREAERLKEAGASNRSIGLVLFLAEEAAEGNLEAAEGIFRAARREAEREKEKNPEVGELLEEALERLRKAAE
Consider B32, for which the “binding in a display sort” value was “not found”.

B33: design_609_7ee6ce64-4629-41e8-bcb4-ba0da017284d_1084_dldesign_0_cycle1_af2pred (protein)
chain: SEKEKEEVLKEAKEVLEKAKKAAEELGDEEAVKRMERRLKRAEEGNLQDAEAALESGKHALENAKKKLKEKEKAA
With B33, the “binding in a display sort” value was “not found”.

B34: design_609_7ee6ce64-4629-41e8-bcb4-ba0da017284d_1088_dldesign_0_cycle1_af2pred (protein)
chain: NKSKEYSDAMKELVRAAKEAAAAADALGAAKGDPALAQAIKAELEKLVFEAADGDIETAKKLAEEAKKLKEAAEKALA
With B34, the “binding in a display sort” value is “not found”.

B35: design_609_7ee6ce64-4629-41e8-bcb4-ba0da017284d_1135_dldesign_0_cycle1_af2pred (protein)
chain: SAALEHLVESLIENSTKAAEEGTPEVAKLLNAAAAAAKAGDLETALKLADQALALSPPNINVTLARSDARNALELAKK
Regarding B35, the “binding in a display sort” value is “not found”.

B36: design_609_7ee6ce64-4629-41e8-bcb4-ba0da017284d_1771_dldesign_0_cycle1_af2pred (protein)
chain: KKEEALNYASEMRAYLIGAAAASKLPQAPQLEAEAREKAEKVGELLSPEVAKKIKELTEQAIAGTPEERKALAREIAELVKKAVEE
As for B36, the “binding in a display sort” value was “not found”.

B37: design_609_7ee6ce64-4629-41e8-bcb4-ba0da017284d_1105_dldesign_0_cycle1_af2pred (protein)
chain: DALKEAAEIAAKARELAAELDYLAKKSSPELGKKYAAYAERLRKAVRETRETGVEGAEKTRKELEEVEKEVKEL
For B37, the “binding in a display sort” value was “not found”.

B38: design_609_7ee6ce64-4629-41e8-bcb4-ba0da017284d_1584_dldesign_0_cycle1_af2pred (protein)
chain: MNVEEAKKEAKEIRDETIAKMKAAKTPEEVAAVAHEGLQKLAEGAYKFKSNKEAEKIYEEARKEVIDAAREIAAALEAAA
With B38, the “binding in a display sort” value was “not found”.
